This note sets out measurements from PubChem BioAssay AID952 (NMMLSC, 2007).

SMILES strings stand for the structures. In all, about 190,000 compounds went through this assay and about 45 (0.02%) were called active. Rule as the data show it: active = inhibition above about 40%. These entries were drawn from the full list.

For this test, the target named is Bcl-2-like protein 2 (Homo sapiens) (UniProt Q92843). As to the kind of experiment: Bcl-W/Bim complex disruptors – biochemical, multiplexed, bead-based flow cytometry, primary screen (AID 952).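 Also: 0% = bound tracer without compound and 100% = peptide blocker; higher means less fluorescent Bim peptide bound to Bcl-W beads.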 The note with it: Bim peptide-Bcl-W binding, at 10 µM, hits give high values. Background: In flow cytometry, cells or beads pass a laser one at a time.
Sequence of Bcl-2-like protein 2 (Homo sapiens) (Q92843 whole entry, looked up): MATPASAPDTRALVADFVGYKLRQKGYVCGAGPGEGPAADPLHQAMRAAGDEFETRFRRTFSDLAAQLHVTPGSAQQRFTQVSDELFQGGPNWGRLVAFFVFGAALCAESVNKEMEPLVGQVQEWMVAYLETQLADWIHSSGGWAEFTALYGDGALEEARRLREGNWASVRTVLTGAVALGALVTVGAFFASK
For `CCOC(=O)NC(=O)/C(C#N)=C\c1ccccc1`, the inhibition (in general, the relative decrease from the control value, in per cent) is -2% (inactive). On to `Cc1cc(C)cc(NC(=O)N2CCCCCCC2)c1`, for which the inhibition is 0% (inactive). The figure for `Cc1[nH]c2ccccc2c1C(=O)COC(=O)c1c(-c2ccccc2)noc1C` is -1% (inactive); for `COc1cc(SC#N)ccc1N=Cc1c(C)[nH]n(-c2ccc(C)cc2)c1=O` it is 6% (inactive); for `O=C(NCc1ccccc1)C1CCCN(c2nc3ccsc3c(=O)s2)C1` (stereo not given) it is -4% (inactive).

For the compound `CCN(CC)CC(=O)Nc1sc2c(c1C(=O)c1ccccc1C)CCC2`, the inhibition is 0% (inactive). The figure for `O=C(Nc1nnc(-c2ccco2)o1)c1ccc(S(=O)(=O)N2CCOCC2)cc1` is 0% (inactive); for `Cc1nc(N2CCOCC2)sc1C(=O)NN` it is 0% (inactive); for `CC1CCN(C(=S)c2cccc([N+](=O)[O-])c2)CC1` it is 0% (inactive). On to `N/C(=N\OC(=O)CCCC(=O)O)c1ncc(C(F)(F)F)cc1Cl`, for which the inhibition was -1% (inactive).

On to `Cc1ccc(SC(C)C(=O)NCc2ccc(F)cc2)cc1` (stereo not given), for which the inhibition was 0% (inactive). Then `Cc1ccc(Nc2cc(C)nc3c(C)ccc([N+](=O)[O-])c23)cc1`, with 0% (inactive); and `N#Cc1c(NC(=O)c2ccc(N3CCOCC3)c([N+](=O)[O-])c2)sc2c1CCCC2`, with -4% (inactive). As for `Cc1cc(C)nc(-n2nc(C)cc2NC(=O)c2ccc(F)cc2F)n1`, the inhibition was 1% (inactive). Turning to `CCc1nn(CCCN2CCN(c3cccc(Cl)c3)CC2)c(=O)n1CCOc1ccccc1`, the inhibition is -5% (inactive). Then `C/C(=N/N1CCN(Cc2cccc3ccccc23)CC1)c1cccnc1`, with 0% (inactive); and `O=C1CC(c2cccc(Cl)c2)CC(O)=C1C=Nc1ccccc1` (stereo not given), with -5% (inactive); and `Cc1cnc(C(=O)OCC(=O)N2CCc3ccccc32)cn1`, with 0% (inactive). Consider `CC(=O)C1(C)N(O)C(C)(C)C(c2cccs2)=[N+]1[O-]` (stereo not given), for which the inhibition is 0% (inactive). `O=C(OCC(=O)c1cccs1)c1ccc([N+](=O)[O-])o1`: the inhibition is 0% (inactive).

In the case of `O=C(CCl)N(Cc1cccc([N+](=O)[O-])c1)c1cccc(Cl)c1`, the inhibition was 1% (inactive). As to `c1ccc2c(c1)OCCOCCOCCO2`, the inhibition was 0% (inactive).

For the compound `CCOc1cccc2c1OC1(CCCCC1)N1N=C(c3cccnc3)CC21` (stereo not given), the inhibition was -4% (inactive).

Take `CCCC(=O)Nc1ccc(C(=O)N/N=C/c2ccc[nH]2)cc1`: the inhibition is -5% (inactive). Then `Cc1ccc(S(=O)(=O)N(C)C)cc1NC(=O)COC(=O)c1c(C)noc1C`, with 0% (inactive); and `Cc1cc(/C=N/NC(=O)c2cccnc2)c(C)n1CC(C)C`, with 1% (inactive); and `CC(=O)Nc1ccc(NC(=O)CSc2nnc(COc3ccccc3C)n2CC2CCCO2)cc1` (stereo not given), with -2% (inactive). Then `Cc1cc(C)n2nc(C(=O)N3CCN(Cc4ccc5c(c4)OCO5)CC3)nc2n1`, with -2% (inactive); and `C/C(=N/Nc1ccc(Cl)cc1)c1cnnc(-c2ccccc2)n1`, with -1% (inactive). `O=C(O)/C=C/C(=O)NNc1ccc([N+](=O)[O-])cc1`: the inhibition was 5% (inactive). Consider `CCOC(=O)c1cccc(NC(=O)CCOc2ccccc2)c1`, for which the inhibition was -1% (inactive). Then `O=C(Cn1nnc2ccccc2c1=O)NCc1ccc(Cl)cc1`, with -1% (inactive); and `CSc1nc2ccccc2c(=O)n1Cc1ccc(F)cc1`, with 0% (inactive). Turning to `COc1ccc(NC(=S)NCC2CCN(c3ccc(OC)cc3)C2)cc1` (stereo not given), the inhibition was 0% (inactive). Regarding `CCOc1ccc(N2C(=O)/C(=C/c3ccc(C)o3)N(C)C2=S)cc1`, the inhibition was 4% (inactive). The figure for `O=c1[nH]n2c(-c3ccccc3)nc(O)c2c2ccccc12` is -1% (inactive); for `COc1ccc(C(C(=O)NC2CCCCC2)N(C(=O)CCl)c2ccccc2Cl)cc1` (stereo not given) it is 0% (inactive). Then `OC(CNCc1ccc(Cl)c(Cl)c1)c1ccccc1` (stereo not given), with 0% (inactive); and `O=C(COc1ccc(Cl)cc1[N+](=O)[O-])N1CCCCC1`, with 3% (inactive).

Regarding `Cc1nccn1CC(=O)N/N=C/c1ccc(O)c(O)c1`, the inhibition was -5% (inactive). Take `CN(Cc1nc2ccc(F)cc2[nH]1)Cc1nc(CC2CC2)no1`: the inhibition is -6% (inactive).

`Nc1nnc(SCC(=O)OCc2ccc(Cl)c(Cl)c2)s1`: the inhibition was 3% (inactive). The figure for `CN(C)CCOc1cccc(Br)c1` is -3% (inactive); for `Clc1cc(-c2ccc(/C=N/n3cnnc3)o2)ccc1Br` it is 0% (inactive). Then `CCC(=O)N(Cc1cc2ccccc2[nH]c1=O)c1ccc(OC)cc1`, with 0% (inactive); and `CCOC(=O)c1cnc2c(c(C)nn2CC)c1Cl`, with -1% (inactive). In the case of `CN(C)/N=C/c1cn(-c2ccccc2)nc1-c1cccnc1`, the inhibition was 1% (inactive). Consider `Cc1cc(C)n(-c2ccc(C(=O)O)cc2[N+](=O)[O-])n1`, for which the inhibition was 0% (inactive). Turning to `CCCCNC(=O)C1CCC(CNS(=O)(=O)c2ccc(NC(C)=O)cc2)CC1` (stereo not given), the inhibition was 1% (inactive). In the case of `C=CCn1c(=NC(=O)c2cccs2)sc2cc(NC(C)=O)ccc21`, the inhibition is 0% (inactive). Turning to `O=C(NNC(=S)NCc1ccccc1)c1ccc(OC(F)F)cc1`, the inhibition was 1% (inactive). The figure for `CC(=O)c1cccc(-n2nnnc2SCC(=O)NNC(=O)C2CCCCC2)c1` is 0% (inactive); for `CC(=O)c1cc(C#N)c(SCC(=O)Nc2nccs2)nc1C` it is -1% (inactive); for `COCCNC(=O)c1ccc(-n2c(SCc3cccnc3)nc3ccccc3c2=O)cc1` it is -4% (inactive). Turning to `CCCCN(CC)CCNC(=O)CCNC(=O)Cn1ccc2ccccc2c1=O`, the inhibition was -2% (inactive). In the case of `CCN(CC(=O)NCc1cccs1)S(=O)(=O)c1ccc(NC(C)=O)cc1`, the inhibition was 0% (inactive). The figure for `CN(CCC1CCOCC1)Cc1cn[nH]c1-c1ccc(-c2ccccc2)cc1` is -1% (inactive); for `O=C(NC(=S)N1CCN(Cc2ccccc2)CC1)c1ccccc1` it is -3% (inactive); for `CCOC(=O)c1c(NC(=O)C(C)Sc2c[nH]c3ccccc23)sc2c1CCC2` (stereo not given) it is -3% (inactive). Then `COc1cc(NC(=S)NCc2ccco2)c(OC)cc1Cl`, with -1% (inactive); and `O=C(c1ccc(F)cc1)c1cn(Cc2ccc(F)cc2)c2cc3c(cc2c1=O)OCCO3`, with -4% (inactive); and `COc1cc(C)c(S(=O)(=O)N2CCOCC2)c(C)c1C`, with -3% (inactive). Then `Cc1nnsc1C(=O)N/N=C/c1cccc(C(F)(F)F)c1`, with -2% (inactive); and `CCOC(=O)c1[nH]c2c(c1-c1ccccc1)C(=O)CC(c1ccc(Cl)cc1)C2` (stereo not given), with -3% (inactive). `COc1ccc(N=C2SC(C(=O)Nc3ccc(F)cc3)CC(=O)N2C)cc1` (stereo not given): the inhibition is 0% (inactive). `CNC(=O)/C(C#N)=C/c1c(F)cccc1Cl`: the inhibition is -2% (inactive).

Turning to `CCn1ncc(CNC(=O)C2(C)CC2(Br)Br)c1C` (stereo not given), the inhibition was -4% (inactive). Regarding `Cc1ccc(N(C(=O)C(F)(F)F)C(C(=O)NC2CCCCC2)c2ccncc2)cc1C` (stereo not given), the inhibition is -1% (inactive). For `N#Cc1cccc(Nc2c3c(nc4ccccc24)CCCC3)c1`, the inhibition was 4% (inactive). With `COc1ccc(Cl)cc1NC(=O)CN(C)Cc1ccc(OC)c(OC)c1`, the inhibition is -4% (inactive). Regarding `NC(=O)CC[C@@H]1NC(=O)[C@H](CO)NC(=O)c2cc([N+](=O)[O-])cc(I)c2NCC[C@@H](C(N)=O)NC1=O`, the inhibition was 0% (inactive). With `O=C(/C=C/c1ccc(N2CCOCC2)cc1)c1ccccc1`, the inhibition is -4% (inactive).

For the compound `CCCC(C)C(=O)OCC(=O)Nc1c(Br)cc(C)cc1Br` (stereo not given), the inhibition is 0% (inactive). Consider `O=S(=O)(c1ccc(F)cc1)N1CCN(C(=S)NC2CCCC2)CC1`, for which the inhibition was 0% (inactive).

With `COc1cc2c(cc1NC(=O)COC(=O)/C=C/c1ccccc1)oc1ccccc12`, the inhibition was -7% (inactive). The figure for `Cc1ccc(N(C(=O)c2sc(C)nc2C)C(C(=O)NC(C)(C)C)c2ccncc2)cc1` (stereo not given) is -1% (inactive); for `COc1ccc(C(=O)CSc2nnc(NC(=O)C3CC(=O)N(c4cccc(OC)c4)C3)s2)cc1` (stereo not given) it is -2% (inactive).

As to `O=C(Nn1c(-c2ccc(Cl)cc2)nc2ccccc2c1=O)c1cccnc1Cl`, the inhibition was 10% (inactive). `Cc1cc(OCCCN2CCN(Cc3ccccc3)CC2)ccc1[N+](=O)[O-]`: the inhibition is 0% (inactive). Then `COc1ccc(Nc2ncc(F)c(N3CCOCC3)n2)cc1`, with -1% (inactive).

For `CCCCCOc1ccc(/C=C/C(=O)NCCc2nc3ccccc3[nH]2)cc1OC`, the inhibition is -7% (inactive).

For `CCCC/C(C)=N/NC(=O)NC1CCCCC1`, the inhibition was -3% (inactive). Take `COc1ccnc(Oc2ccccc2)c1-c1ncn[nH]1`: the inhibition is -1% (inactive).

As to `N=c1n(CCc2ccccc2)c2ccccc2n1Cc1ccccc1F`, the inhibition was -6% (inactive). The figure for `COc1ccccc1NC(=S)N1CCN(C(c2ccccc2)c2ccccc2)CC1` is 1% (inactive); for `O=C(c1ccncc1)N1CCN(c2ccc3ccccc3n2)CC1` it is 0% (inactive). For the compound `Cc1ccc(C(=O)Oc2coc(CSc3nnc(NC(=O)c4cccs4)s3)cc2=O)cc1C`, the inhibition was -6% (inactive). Regarding `COc1ccc(NC(=O)C(=O)NCC(=O)Nc2cccc(C(F)(F)F)c2)cc1`, the inhibition was 1% (inactive).

Regarding `CCN(CC)C(=O)CS(=O)CC(=O)Nc1cc(OCCOC)c(Cl)cc1Cl` (stereo not given), the inhibition is -1% (inactive). Then `Brc1cc(/C=N/n2cnnc2)oc1Br`, with -2% (inactive). Regarding `CCc1ccc(CN(C)C(=O)CCc2nnc(-c3ccc(-c4ccccc4)cc3)o2)nc1`, the inhibition is 1% (inactive). Then `CC(C)N(Cc1ccccc1)C(=O)COC(=O)c1cnccn1`, with -1% (inactive); and `COCC(C)n1c(C)cc(C(=O)CSc2cc(C)c3ccccc3n2)c1C` (stereo not given), with -6% (inactive); and `O=C(c1cccs1)n1nc(NCc2ccccc2)nc1NCc1ccccc1`, with 0% (inactive). Then `Cc1ccc(NCc2n[nH]c(=S)n2-c2ccccc2)cc1Cl`, with 0% (inactive).

For the compound `Cc1cc2nc(C(F)(F)F)cc(-c3cccs3)n2n1`, the inhibition is 0% (inactive). In the case of `O=C1Oc2ccccc2C(=O)/C1=C/c1ccccc1O`, the inhibition was 0% (inactive). As for `Cc1ccc(/C=C/C(=O)Nc2cc(S(=O)(=O)N3CCCCCC3)ccc2OCC(F)(F)F)o1`, the inhibition is -2% (inactive). The figure for `Cc1ccc(C2CC(c3cccc(NS(C)(=O)=O)c3)=NN2S(C)(=O)=O)cc1` (stereo not given) is -1% (inactive).

On to `COCCn1c(=O)[nH]c(=O)c2cc(C(=O)c3cc(OC)ccc3O)cnc21`, for which the inhibition is -3% (inactive).
